Data taken from PubChem BioAssay (Tox21).
Inconclusive results are not listed. Where a call stands in place of a potency, no number is given. Active and inactive are the calls of the source. Unless noted, the call rests on the fitted dose curve; in most records, active means well fitted curve in the direction sought with a large enough effect in the repeat runs; inconclusive means weak or mixed curves; inactive means no such curve, though single readings can be large; an effect the other way counts as inactive or inconclusive.

What was measured:
[1] = qHTS assay to identify aromatase inhibitors - cell viability counter screen (AID 743084);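 further: cells stimulated with testosterone during compound exposure; nearly all actives have a fitted effect of over 55% in size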
[2] = biological target: Aryl hydrocarbon receptor (Homo sapiens) (UniProt P35869); assay: qHTS assay to identify small molecule that activate the aryl hydrocarbon receptor (AhR) signaling pathway (AID 743085); further: nearly all actives have a fitted effect of over 15% in size; further: potency means the concentration at half of the fitted maximal effect;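 on activation: HG2L7.5c1 human HepG2 liver cells with stably integrated DRE-driven firefly reporter; series mostly up to about 70 µM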
Chain of Aryl hydrocarbon receptor (Homo sapiens) (P35869 whole entry, looked up): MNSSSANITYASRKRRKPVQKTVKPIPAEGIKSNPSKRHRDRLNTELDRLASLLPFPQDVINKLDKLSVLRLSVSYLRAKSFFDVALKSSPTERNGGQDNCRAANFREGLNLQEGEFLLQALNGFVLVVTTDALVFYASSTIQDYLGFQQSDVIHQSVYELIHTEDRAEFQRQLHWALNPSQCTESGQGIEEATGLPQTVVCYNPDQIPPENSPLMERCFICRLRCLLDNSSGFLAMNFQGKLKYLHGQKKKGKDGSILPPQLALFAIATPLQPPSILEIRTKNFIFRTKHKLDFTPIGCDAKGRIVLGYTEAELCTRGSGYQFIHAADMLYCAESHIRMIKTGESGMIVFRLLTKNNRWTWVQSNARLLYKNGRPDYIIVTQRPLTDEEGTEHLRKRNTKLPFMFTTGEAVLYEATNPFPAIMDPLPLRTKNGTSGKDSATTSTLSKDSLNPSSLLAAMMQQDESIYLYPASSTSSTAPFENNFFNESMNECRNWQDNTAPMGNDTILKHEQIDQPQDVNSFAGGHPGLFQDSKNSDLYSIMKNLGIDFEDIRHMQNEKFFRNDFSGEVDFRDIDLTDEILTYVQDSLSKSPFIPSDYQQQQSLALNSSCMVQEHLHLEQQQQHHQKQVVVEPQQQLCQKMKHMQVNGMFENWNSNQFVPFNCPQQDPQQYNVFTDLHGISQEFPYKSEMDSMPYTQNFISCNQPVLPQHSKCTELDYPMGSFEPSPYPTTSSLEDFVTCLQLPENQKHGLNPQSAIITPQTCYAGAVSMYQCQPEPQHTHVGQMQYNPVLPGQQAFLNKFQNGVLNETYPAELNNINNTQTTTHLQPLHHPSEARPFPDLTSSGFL
Procedure, shortened: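 24 h compound exposure, 37C, HepG2-derived HG2L7.5c1 cells with DRE-responsive luciferase. Readouts: fluorescence viability, then luminescence at room temperature after 30 min.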

[3] = qHTS assay to identify small molecule that activate the aryl hydrocarbon receptor (AhR) signaling pathway - cell viability counter screen (AID 743086);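 further: HepG2 liver cells carrying the AhR DRE luciferase reporter; series mostly up to about 70 µM; nearly all actives have a fitted effect of over 45% in size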
Procedure, shortened: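 HepG2-AhR-luc (HG2L7.5c1) cells, 4000/well, were preincubated 5 h at 37C, exposed to compound in qHTS format for 24 hr at 37C, then given CellTiter-Fluor for 30 min; viability was read as fluorescence in the reporter wells.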

[4] = biological target: Peroxisome proliferator-activated receptor gamma (Homo sapiens) (UniProt P37231); assay: qHTS assay to identify small molecule agonists of the peroxisome proliferator-activated receptor gamma (PPARg) signaling pathway (AID 743094; active means well fitted activation curve with a large enough effect in the signal ratio in the repeat runs, not every such curve was filed as active; the % refers to the signal ratio)
Chain of Peroxisome proliferator-activated receptor gamma (Homo sapiens) (P37231 whole entry, looked up): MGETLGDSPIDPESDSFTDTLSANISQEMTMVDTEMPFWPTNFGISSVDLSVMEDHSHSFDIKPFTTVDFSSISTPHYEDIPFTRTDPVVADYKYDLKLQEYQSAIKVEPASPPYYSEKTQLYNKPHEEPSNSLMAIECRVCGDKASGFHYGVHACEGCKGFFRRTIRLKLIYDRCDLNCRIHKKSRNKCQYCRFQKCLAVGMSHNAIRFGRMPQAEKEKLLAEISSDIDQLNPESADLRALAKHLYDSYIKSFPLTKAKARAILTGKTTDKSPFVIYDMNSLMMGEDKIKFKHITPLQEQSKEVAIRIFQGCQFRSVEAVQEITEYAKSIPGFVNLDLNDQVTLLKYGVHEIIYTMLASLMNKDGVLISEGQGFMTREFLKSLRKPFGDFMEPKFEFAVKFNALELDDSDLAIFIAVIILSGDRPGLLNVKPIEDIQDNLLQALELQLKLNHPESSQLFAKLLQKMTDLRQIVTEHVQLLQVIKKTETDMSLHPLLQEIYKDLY
Procedure, shortened: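 Agonist activity was taken from a beta-lactamase reporter (FRET substrate, 1 h at room temperature) in HEK293H cells carrying a PPARg UAS-bla construct. Compounds in DMSO were incubated 17 h at 37C after a 5 h cell pre-incubation.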

[5] = qHTS assay for small molecule activators of the heat shock response signaling pathway - cell viability counter screen (AID 743209); further: nearly all actives have a fitted effect of over 50% in size
Procedure, shortened: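 Cytotoxicity counter screen run in the same wells as the heat-shock bla reporter assay: HeLa HSE-bla cells, 5 h compound exposure at 37 C, viability read by CellTiter-Glo luminescence.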

[6] = biological target: Peroxisome proliferator-activated receptor gamma (Homo sapiens) (UniProt P37231); assay: qHTS assay to identify small molecule antagonists of the peroxisome proliferator-activated receptor gamma (PPARg) signaling pathway (AID 743191; calls by dose curve; further: nearly all actives have a fitted effect of over 30% in size; further: potency means the concentration at half of the fitted maximal effect)
Procedure, shortened: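 GeneBLAzer PPARg UAS-bla HEK293H cells carrying a UAS-driven beta-lactamase reporter were plated at 3000 cells/well, preincubated 5 h at 37C, then given compound for 17 h at 37C; LiveBLAzer B/G FRET substrate was read after 1 h at room temperature.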

[7] = qHTS assay for small molecule agonists of the antioxidant response element (ARE) signaling pathway - cell viability counter screen (AID 743203; calls by dose curve; further: nearly all actives have a fitted effect of over 55% in size)
Procedure, shortened: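 Viability counter screen: CellTiter-Glo luminescence, read after 30 min at room temperature, in ARE-bla HepG2 wells. Compound exposure lasted 16 h at 37C/5% CO2, following a 5 h pre-incubation of the cells after plating.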

[8] = qHTS assay for small molecule activators of the heat shock response signaling pathway (AID 743210; active means well fitted activation curve with a large enough effect in the signal ratio in the repeat runs, with a control signal flat, not every such curve was filed as active; the % refers to the signal ratio; further: potency means the concentration at half of the fitted maximal effect;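 on activation: HeLa cells with beta-lactamase reporter driven by heat shock elements; series mostly up to about 63 µM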)
Procedure, shortened: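 Activation of heat shock element-controlled beta-lactamase expression is measured in HeLa cells by LiveBLAzer FRET fluorescence, with compound exposure lasting 5 h at 37 C and substrate loading 2.5 h at room temperature.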

[9] = qHTS assay to identify small molecule antagonists of the peroxisome proliferator-activated receptor gamma (PPARg) signaling pathway - cell viability counter screen (AID 743194); further: nearly all actives have a fitted effect of over 55% in size
Procedure, shortened: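 PPARg-UAS-bla HEK293H cells were plated, rested 5 h at 37 C, then treated with compounds plus rosiglitazone (50 nM final) for 17 h at 37 C; viability was then read by CellTiter-Glo luminescence after 30 min at room temperature.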

[10] = qHTS assay for small molecule agonists of the antioxidant response element (ARE) signaling pathway (AID 743202; active means well fitted activation curve with a large enough effect in the signal ratio in the repeat runs, not every such curve was filed as active; the % refers to the signal ratio; further: potency means the concentration at half of the fitted maximal effect)
Procedure, shortened: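 Steps: seed ARE-bla HepG2 cells (2,000/well); incubate 5 h at 37 C; add compounds by pin tool; incubate 16 h at 37 C; add FRET substrate; read fluorescence after 2 h at RT.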

Compound | Potency [1] | Potency [2] | Potency [3] | Potency [4] | Potency [5] | Potency [6] | Potency [7] | Potency [8] | Potency [9] | Potency [10]
C=Cc1ccc(S(=O)(=O)O)cc1 | inactive | inactive | inactive | inactive | inactive |  |  |  |  | 
CCC(C)COC(=O)CC(C)C (stereo not given) | inactive | inactive | inactive |  | inactive | inactive | inactive | inactive |  | 
CO/N=C(/C(=O)N[C@@H]1C(=O)N2C(C(=O)O)=C(COC(N)=O)CS[C@H]12)c1ccco1 | inactive | inactive | inactive | inactive | inactive |  | inactive |  | inactive | 
COc1ncnc(NS(=O)(=O)c2ccc(N)cc2)c1OC | inactive | inactive | inactive | inactive | inactive |  | inactive | inactive | inactive | 
O=C=Nc1ccc(Cl)c(Cl)c1 | inactive | 47.8 µM (active) | inactive | inactive | inactive |  |  | inactive | inactive | 
CC(C)=CCC1C(=O)N(c2ccccc2)N(c2ccccc2)C1=O | inactive | inactive | inactive |  | inactive | 4.22 µM (active) |  | 28.7 µM (active) | inactive | 1.88 µM (active)
CC1(C)O[C@@H]2C[C@H]3[C@@H]4C[C@H](F)C5=CC(=O)C=C[C@]5(C)[C@H]4[C@@H](O)C[C@]3(C)[C@]2(C(=O)CO)O1 | inactive | inactive | inactive | inactive | inactive |  | inactive | inactive | inactive | inactive
Cc1cc(C)cc(N)c1 | inactive | inactive | inactive |  | inactive | inactive | inactive | inactive | inactive | inactive
COc1ccccc1N1CCN(CC(O)COc2cccc3ccccc23)CC1 (stereo not given) | inactive | 29.8 µM (active) | inactive | inactive | inactive |  | inactive |  | inactive | 
C[C@H]1c2cccc(O)c2C(O)=C2C(=O)[C@]3(O)C(O)=C(C(N)=O)C(=O)[C@@H](N(C)C)[C@@H]3[C@@H](O)[C@@H]21 | inactive | inactive | inactive | inactive | inactive |  |  |  | inactive | 
COc1ccccc1Oc1c(NS(=O)(=O)c2ccc(C(C)(C)C)cc2)nc(-c2ncccn2)nc1OCCO | inactive | inactive | inactive | inactive | inactive |  | inactive |  | inactive | 
CC/C=C1/OC(=O)c2ccccc21 | inactive | inactive | inactive | inactive | inactive |  | inactive | inactive | inactive | inactive
CCOC(=O)C1=C(C)NC(C)=C(C(=O)OC)C1c1cccc(Cl)c1Cl (stereo not given) | inactive | 1.88 µM (active) | inactive |  | inactive | inactive |  |  | inactive | 
